Test results published in the supplement of paper PMC11732987, “Enantioselective OTUD7B fragment discovery through chemoproteomics screening and high-throughput optimisation” (Communications Chemistry, 2025).

The molecules below were run against T1, VCPIP1 (UniProt Q96JH7) (assay: log2 ratio of Biotin-Ahx-Ub-VS probe labelling (fragment/DMSO); higher = less target engagement (more negative = stronger competition), active = hit call of the paper (q ≤ 0.05, log2 ratio ≤ -1)). Settings: compound concentration: 200 uM; treatment time: 3 h.
T1 sequence (whole entry): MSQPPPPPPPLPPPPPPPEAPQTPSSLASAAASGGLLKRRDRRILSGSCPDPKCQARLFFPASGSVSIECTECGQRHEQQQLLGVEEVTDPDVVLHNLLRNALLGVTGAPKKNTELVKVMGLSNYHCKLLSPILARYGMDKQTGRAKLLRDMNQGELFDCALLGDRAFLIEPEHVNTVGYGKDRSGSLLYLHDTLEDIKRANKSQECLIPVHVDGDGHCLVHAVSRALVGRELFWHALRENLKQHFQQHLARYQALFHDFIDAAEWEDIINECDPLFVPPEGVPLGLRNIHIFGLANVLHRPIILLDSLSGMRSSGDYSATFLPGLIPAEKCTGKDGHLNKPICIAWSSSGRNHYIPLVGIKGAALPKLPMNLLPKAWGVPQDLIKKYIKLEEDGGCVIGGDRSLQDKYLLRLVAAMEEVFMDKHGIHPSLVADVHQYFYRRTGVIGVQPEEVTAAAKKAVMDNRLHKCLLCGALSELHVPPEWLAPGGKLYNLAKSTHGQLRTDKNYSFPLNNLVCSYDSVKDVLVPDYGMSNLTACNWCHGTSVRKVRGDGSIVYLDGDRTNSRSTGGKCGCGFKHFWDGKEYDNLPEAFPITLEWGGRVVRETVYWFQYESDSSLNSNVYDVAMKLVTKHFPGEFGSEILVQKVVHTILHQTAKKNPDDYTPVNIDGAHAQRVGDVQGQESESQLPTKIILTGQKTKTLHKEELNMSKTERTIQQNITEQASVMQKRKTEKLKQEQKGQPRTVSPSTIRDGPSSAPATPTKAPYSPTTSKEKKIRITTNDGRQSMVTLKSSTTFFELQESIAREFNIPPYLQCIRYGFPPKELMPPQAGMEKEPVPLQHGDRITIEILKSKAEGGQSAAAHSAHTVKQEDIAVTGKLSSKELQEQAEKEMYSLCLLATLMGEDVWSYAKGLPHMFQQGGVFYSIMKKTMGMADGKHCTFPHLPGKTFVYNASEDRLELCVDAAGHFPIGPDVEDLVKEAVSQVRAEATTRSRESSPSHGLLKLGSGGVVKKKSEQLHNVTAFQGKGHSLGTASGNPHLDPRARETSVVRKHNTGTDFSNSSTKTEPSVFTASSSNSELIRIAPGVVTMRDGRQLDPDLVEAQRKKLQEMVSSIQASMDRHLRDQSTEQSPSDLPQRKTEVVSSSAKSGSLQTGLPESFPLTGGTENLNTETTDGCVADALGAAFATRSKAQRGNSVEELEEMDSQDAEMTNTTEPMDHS
Description: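 Competitive ABPP in HEK293T cell lysate. Lysates were treated with each chloroacetamide fragment at 200 µM for 3 h, then with Biotin-Ahx-Ub-VS (0.5 µM, 1 h), NeutrAvidin-enriched and analysed by diaPASEF LC-MS/MS. Protein LFQ was median-normalised; average log2 ratio is fragment/DMSO from an unpaired t-test (n=3 treated, n=44 DMSO). Hits: q ≤ 0.05, log2 ratio ≤ -1, unique peptides ≥ 2.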

log2 ratio of Biotin-Ahx-Ub-VS probe labelling, inactive:
O=C(CCl)NC1CCC2(CC1)OCCO2 -0.827, O=C(CCl)N1CCOC2(CCC2)C1 -0.0688, O=C(CCl)N1CCOCC1C1CC1 (stereo not given) -0.493, O=C(CCl)N1CCC(c2ccn[nH]2)C1 (stereo not given) -0.333, O=C(O)C1Cc2ccccc2CN1C(=O)CCl (stereo not given) -0.368, Cl.O=C(CN1CCN(C(=O)CCl)CC1)Nc1ccc(F)cc1 -0.257, O=C(CCl)N1c2ccccc2NC(=O)C12CCCC2 -0.744, O=C(CCl)N1CC2(CCOCC2)C1 -0.356, Cl.O=C(CCl)NC1(c2ncccn2)CCC1 -0.136, O=C(CCl)Nc1ccc(F)cc1F -0.736, O=C(CCl)N1CCc2ccccc2C(O)C1 (stereo not given) -0.506, O=C(CCl)N1CCC(C(=O)N2CCCCCC2)CC1 -0.246, O=C(CCl)N1CCCN(C(=O)c2ccc(Cl)cc2)CC1 -0.589, CC1CN(c2ccc(NC(=O)CCl)cc2)CC(C)O1 (stereo not given) -0.624, Cc1ccc(CN(C)C(=O)CCl)o1 -0.13, Cl.O=C(CCl)N1CCN(Cc2ccccc2)CC1 -0.476, O=C(CCl)N1CCN(C(=O)Nc2ccccc2)CC1 -0.418, O=C(CCl)N1CCC(S(=O)(=O)c2ccc(F)cc2)CC1 -0.527, NC(=O)C1CCCN(C(=O)CCl)C1 (stereo not given) -0.167, Cl.O=C(CCl)N1CCCC(c2ncc[nH]2)C1 (stereo not given) -0.387, Cc1conc1C1CN(C(=O)CCl)C1 -0.949, O=C(CCl)N1CCOC2(CCC2)CC1 -0.287, O=C(CCl)N(Cc1ccsc1)C1CC1 -0.642, Cc1cccnc1NC(=O)C1CCN(C(=O)CCl)CC1.Cl -0.543, CCN1C(=O)C2CN(C(=O)CCl)CCN2C1=O (stereo not given) 0.103, O=C(CCl)N1CCCCCC1c1ncon1 (stereo not given) -0.233, O=C(CCl)Nc1cccc2ncccc12 -0.848, Cc1nnc(C(NC(=O)CCl)c2ccccc2)n1C (stereo not given) 0.452, C[C@H]1CN(C(=O)CCl)CCN1C(=O)c1cnn(C)c1.Cl -0.157

log2 ratio of Biotin-Ahx-Ub-VS probe labelling, active:
Cc1ccc(C)c(Oc2ccc(CNC(=O)CCl)cn2)c1.Cl -1.8, O=C(CCl)N1CCC(O)(Cc2ccc(F)cc2)C1 (stereo not given) -2.24, CS(=O)(=O)c1ccc(NC(=O)CCl)cc1 -1.23, O=C(CCl)N[C@H]1CC[C@@H](CO)CC1 -1.4, COc1ccc(-c2csc(NC(=O)CCl)n2)cc1 -1.46, Cc1cccc(N(CCC#N)C(=O)CCl)c1C -2.23, O=C(CCl)NCC1(c2ccccc2)CC1 -2.43, Cl.O=C(CCl)NCc1cc2c(nc1O)CCCC2 -1.56, CN(CCc1ncc(Br)cn1)C(=O)CCl.Cl -2.5, O=C(CCl)NC1CCC(C(F)(F)F)CC1 (stereo not given) -1.35, O=C(CCl)NCc1cccc(F)c1 -1.16
